Experimental data taken from the supplement of paper PMC9254222.
The full ranking holds about 1,100 compounds; the median of “Wnt reporter firefly/Renilla luciferase ratio relative to plate median” is about 1.1, and the highest 2% start at about 1.6. Only a selection was taken, and the highest values are over-represented in it overall.

Tested on: HEK293T (UBE3A T485A transfected, BAR Wnt reporter)
Test: Wnt reporter firefly/Renilla luciferase ratio relative to plate median (fold (linear ratio)); higher = more Wnt/beta-catenin reporter activation
Conditions: 24 h
Method in brief: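 Wnt activity (firefly/Renilla ratio) and cell health (raw Renilla) were read with Dual-Glo luciferase and median-centred plate by plate. HEK293T cells, at 4500 cells/well in white 384-well plates with DMEM plus 10% FBS at 37°C and 5% CO2, carried a transfected BAR firefly luciferase Wnt reporter, TK-Renilla and an expression plasmid. The chemicals were applied by robot at 0.01–100 uM for 24 h, beginning four hours after transfection, and results were averaged across four biological replicates.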

Compound | Wnt reporter firefly/Renilla luciferase ratio (concentration: 0.01 uM) | Wnt reporter firefly/Renilla luciferase ratio (concentration: 0.1 uM) | Wnt reporter firefly/Renilla luciferase ratio (concentration: 1 uM) | Wnt reporter firefly/Renilla luciferase ratio (concentration: 10 uM) | Wnt reporter firefly/Renilla luciferase ratio (concentration: 100 uM)
O=C(O)c1ccccc1C(=O)OCc1ccccc1 [Monobenzyl phthalate] | – | 1.1 | 0.986 | 1.31 | 1.16
CS(=O)(=O)O.Cc1cc(CCN2CCN(c3nsc4ccccc34)CC2)cc2c1NC(=O)CC2(C)C | – | 0.776 | 0.735 | 0.407 | –
CC[C@H](C)[C@@H](C(=O)O)n1sc2ccccc2c1=O | – | 0.996 | 0.949 | 0.684 | 0.568
CC1(C)C(=O)NC(=O)N1CO [1-(Hydroxymethyl)-5,5-dimethylhydantoin] | – | 1.14 | 0.992 | 1.12 | 1.59
C=C(C)C(=O)OCCC(F)(F)C(F)(F)C(F)(F)C(F)(F)C(F)(F)C(F)(F)F [Tridecafluorohexylethyl methacrylate] | – | 1.03 | 1.12 | 1.06 | 1.16
CC(C)(C)c1cc(O)c(C(C)(C)C)cc1O [2,5-Di-tert-butylbenzene-1,4-diol] | – | 1.14 | 0.988 | 1.13 | –
Cc1cc2c(cc1C(F)(F)F)N(C(=O)Nc1ccc(Oc3cccnc3C)nc1)CC2.Cl | – | 1.03 | 1.4 | 0.768 | 0.554
CCCCC(CC)COC(=O)CCCCCCCC(=O)OCC(CC)CCCC (stereo unspecified) [Bis(2-ethylhexyl) nonanedioate] | – | 1.04 | 0.979 | 1.33 | 1.24
c1ccc2cc3ccccc3cc2c1 [Anthracene] | – | 0.982 | 0.92 | 0.951 | 2.12
CCOCCOCCOCCO [2-[2-(2-Ethoxyethoxy)ethoxy]ethanol] | – | 0.979 | 0.929 | 1.01 | 1.62
CC(C)(C)c1ccc(O)c(C(C)(C)C)c1 [2,4-Di-tert-butylphenol] | – | 0.984 | 1.32 | 1.13 | 1.1
CCCCCCCCCC(=O)O [Decanoic acid] | – | 1.43 | 1.04 | 1.39 | 0.794
Cc1cc(F)ccc1-c1cc(N2CC[C@@H](O)[C@H]2CO)ncc1N(C)C(=O)C(C)(C)c1cc(C(F)(F)F)cc(C(F)(F)F)c1 | – | 1.27 | 1.05 | 1.16 | 0.311
Oc1ccc(C(c2ccc(O)cc2)C(Cl)(Cl)Cl)cc1 [2,2-Bis(4-hydroxyphenyl)-1,1,1-trichloroethane] | 1.02 | 1.3 | 0.957 | 0.541 | –
CC(C)C(=O)OCC(C)(C)C(OC(=O)C(C)C)C(C)C (stereo unspecified) [2,2,4-Trimethyl-1,3-pentanediol diisobutyrate] | – | 0.92 | 0.885 | 1.15 | 1.64
CN1CCC(c2c(O)cc(O)c3c(=O)cc(-c4ccccc4Cl)oc23)C(O)C1 (stereo unspecified) [Flavopiridol] | 1.17 | 2 | – | – | –
O=C(O)c1cn(C2CC2)c2cc(N3CCNCC3)c(F)cc2c1=O [Ciprofloxacin] | 0.979 | 0.853 | 1.01 | 0.882 | 1.74
CCCCCCCCO [1-Octanol] | – | 0.948 | 0.949 | 1.11 | 1.09
CCCCCCC(=O)O [Heptanoic acid] | – | 1.02 | 1.15 | 1.07 | 0.917
O=C(c1ccc(O)cc1O)c1ccc(O)cc1O [2,2',4,4'-Tetrahydroxybenzophenone] | – | 1.29 | 1.33 | 1.49 | 0.463
CCCCCCCC[Si](OCC)(OCC)OCC [Triethoxyoctylsilane] | – | 1.15 | 0.902 | 1.05 | 1.38
c1ccc2cc3c(ccc4ccccc43)cc2c1 [Benz(a)anthracene] | – | 1 | 0.949 | 1.29 | 0.737
COc1ccc2sc(C(=O)Nc3nnn[n-]3)c(OC(C)C)c2c1.[Na+] | – | 1.08 | 1.08 | 1.35 | –
CCCCCCC(=O)OCC [Ethyl heptanoate] | – | 1.14 | 1.05 | 1.47 | 1.14
COc1ccc(S(=O)(=O)N2C(=O)[C@@](c3ccccc3OC)(N3C[C@H](O)C[C@H]3C(=O)N(C)C)c3cc(Cl)ccc32)c(OC)c1 [Nelivaptan] | – | 1.09 | 0.857 | 0.612 | 0.355
CC(=O)OCCC(C)C [3-Methylbutyl acetate] | – | 1.41 | 0.938 | 1.03 | 1.09
CCOC(=O)COc1ccc2c(c1)CC(NCC(O)c1cccc(Cl)c1)CC2.Cl (stereo unspecified) | – | 1.06 | 1.18 | 1.15 | 1.19
CCCCCCCCCCCC[N+](C)(C)C.[Cl-] [Dodecyltrimethylammonium chloride] | – | 1.41 | 1.1 | 0.377 | –
O=N[O-].[Na+] [Sodium nitrite] | – | 1.13 | 0.943 | 1.4 | 1.29
